This passage reports binding signal results from paper PMC12136788.

In all, about 5,800 sequences were measured (“enrichment r”: median about 0.68, highest 2% from about 11 on). Not all results are given here.

T1: UNK ZnF1-6 (called full-length) (human, UniProt Q9C0B0 30-357)
T1 sequence: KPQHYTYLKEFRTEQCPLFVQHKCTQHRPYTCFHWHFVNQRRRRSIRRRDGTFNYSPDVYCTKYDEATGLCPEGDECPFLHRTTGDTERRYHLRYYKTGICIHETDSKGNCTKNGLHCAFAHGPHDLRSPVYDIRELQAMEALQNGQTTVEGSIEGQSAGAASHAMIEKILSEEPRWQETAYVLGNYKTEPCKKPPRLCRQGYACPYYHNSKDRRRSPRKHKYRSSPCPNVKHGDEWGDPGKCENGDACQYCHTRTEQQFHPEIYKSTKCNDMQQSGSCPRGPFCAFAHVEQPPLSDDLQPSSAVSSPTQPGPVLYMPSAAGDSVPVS

B1: ENSG00000198589:be:win_3501|CDS|ENSG00000198589|bound_else_gene|NA|bound_elsewhere_windowed (ssRNA)
RNA: GGGAGUUCUACAGUCCGACGAUCUGAUACUGAAACUCAAGAUUCUAAAGAUUCUGGAAUUCAGACUAUGACAGCAUCAGGGUCUUCAGCUAUGUCACCAGAAACUACUGUUUCCCAAAUAGCUGUAGAAUCAGACCUUGGUCACAACAGAGGAUUGAGCAUCA
B2: chr5:136975339:136975545:-|3pUTR|ENSG00000152377|msi1|total|mutant (ssRNA)
RNA: GGGAGUUCUACAGUCCGACGAUCAGAGCCCAUCAAAUCCUGAGUGUCAGUUUGUUGUCCCUAUUGCCGAUGAAACCGUGAUGCCGCAAAAACCCCGUAAAUUCUGAAUGCUUUUCCACGCCGACUUAUCUGGAAUGUGAACACCAACAGAGGAUUGAGCAUCA
B3: chr3:124966548:124966651:-|3pUTR|ENSG00000173706|unk|total|mutant (ssRNA)
RNA: GGGAGUUCUACAGUCCGACGAUCAGGAAGAAUGCAAAGUUCAGUAUUUCAAUACUUUGUAUUUUACUUGAAAUUACCCUCCGCCGCAUCUUUUUUUUCCUGUCUGAAAGCUUUUGUGUGGAUGAGAAGGGACAUUUCAUUUCCCAACAGAGGAUUGAGCAUCA
B4: ENSG00000124766:be:win_801|CDS|ENSG00000124766|bound_else_gene|NA|bound_elsewhere_windowed (ssRNA)
RNA: GGGAGUUCUACAGUCCGACGAUCCUCGGCCUCCGCCUCCUCGGCAGCCUCGGCCUCCGCAGCGCUCGCGGCCCCGGGCAAGCACCUGGCGGAGAAGAAGGUGAAGCGCGUCUACCUGUUCGGCGGCCUGGGCACGUCGUCGUCCAACAGAGGAUUGAGCAUCA
B5: ENSG00000101945:stop:overlap|stop_codon|ENSG00000101945|stop_codon|NA|stop_codon (ssRNA)
RNA: GGGAGUUCUACAGUCCGACGAUCAGAAGCGGGUCCGUAUUGAAUGCAAGUGUGGGACUGAGUCCUGCCGCAAAUACCUCUUCUAGCCCUUAGAAGUCUGAGGCCAGACUGACUGAGGGGGCCUGAAGCUACAUGCACCUCCCCCAACAGAGGAUUGAGCAUCA
B6: chr12:24812577:24812678:-|3pUTR|ENSG00000060982|msi1|FALSE|unique (ssRNA)
RNA: GGGAGUUCUACAGUCCGACGAUCAUCCAAAGGAGCUUUUUCCUUAUUCUGUCAAGCAUUGAGAUCUUCUUCAGCUUUCAAUGUAGUUGCUAAAUACAAAUAAUGCUACUAGGUAGUGACUAAAUAUAGCAAACACUUCAUCAGCAACAGAGGAUUGAGCAUCA
B7: chr10:22535117:22535218:-|3pUTR|ENSG00000150867|unk|FALSE|unique (ssRNA)
RNA: GGGAGUUCUACAGUCCGACGAUCAAGGUACACAUACAUUAUUUGAGUAACUGUUUCCUUGGGGGCCAAUCUGUGUAUGCUUUUAGAAGUUUACAGAAUGCUUUUAUUUUUGUCUAUAACAAACAGUCUGUCAUUUAUUUCUGUCAACAGAGGAUUGAGCAUCA
B8: chr9:76611375:76614569:-|three_prime_utr|ENSG00000106772|control|control|control (ssRNA)
RNA: GGGAGUUCUACAGUCCGACGAUCAUGUUACCUUUUUCCACUUUGCACUACCUGGUGCCAUUCUAAAUUUCUAAGGGGAAAAAUAGAAAGUUUGUUUACUCUUAAGAUAUUUUAUGAAAUUGUGUGUACUUUCCUAUUUUGCCACAACAGAGGAUUGAGCAUCA
B9: chr12:131960804:131960905:+|CDS|ENSG00000183495|unk|total|mutant (ssRNA)
RNA: GGGAGUUCUACAGUCCGACGAUCCCCUCAGCAAGCCCGUCGGCACCCCAGUCUCCCAGUUAUCAAAUACAGCAGCUGAUGAACCGGAGCCCUGCAACCGGGCAGAACGUGAACAUCACCCUGCAGAGCGUGGGCCCUGUCGUCCAACAGAGGAUUGAGCAUCA
B10: chr1:154944474:154944574:-|3pUTR|ENSG00000163346|msi1_unk|FALSE|overlapping (ssRNA)
RNA: GGGAGUUCUACAGUCCGACGAUCUCGAGGCCCAGCACGAGGACUUACCCUGGGGUUUUGUUAGGUUUGGAAGCAGCUGUCCCUAGGGGGUGAAGUCCCCCCCCUUUUUUUUUUUACCCCUGCUUCUCCCACGGCUUCACCUCCCAACAGAGGAUUGAGCAUCA
B11: chr7:32869766:32869881:-|CDS|ENSG00000170852|unk|FALSE|bound_elsewhere (ssRNA)
RNA: GGGAGUUCUACAGUCCGACGAUCAUGUACUGUUAUUUUCCAAGGUCUGACUCAUGGGUAGAAAUGGCCAUGAGACAGACUAGUAGGUCCUUUGCUUCAGCUGCAGCUUUUGGUGAUAAAAUUUUCUAUAUUGGAGGGUUGCAUCAACAGAGGAUUGAGCAUCA
B12: chr2:42682433:42682535:+|CDS|ENSG00000057935|unk|FALSE|unique (ssRNA)
RNA: GGGAGUUCUACAGUCCGACGAUCUCACGCUAUGGAUACAUUGUAUAGACACAGCUAUGAUUUGAGCAGUGCCAUUAGUGUCUUAGUACCACUCGGAGGACCUGUUUUAUGCAGAGAUGAAAUGGAGGAAUGGUCAGCCUCUGACAACAGAGGAUUGAGCAUCA
B13: chr1:64832709:64832810:+|3pUTR|ENSG00000162437|msi1|total|mutant (ssRNA)
RNA: GGGAGUUCUACAGUCCGACGAUCACAGCCCGAAAGUUUAAGGUAAUUUCUAAGUAUACUACCUAUAAGUAACUGAUAAGAAUCCGGCAUCAUUCAGUGAUACCGCAGAUGACUAAUGGGUUUUUCAGGCCCUGCACUUCUCUUCAACAGAGGAUUGAGCAUCA
B14: chr7:16784014:16784129:+|3pUTR|ENSG00000106537|msi1_unk|total|mutant (ssRNA)
RNA: GGGAGUUCUACAGUCCGACGAUCGAUAAUUUACUUGCCGUCUUUUAUGAUUACACCAAUGUAUUCCCGAAACCGUUAUGUCUCCGGAAAUUGUGGUUUAAUUUUUGACUUUUACAGGUAAGUGCAAAGGAGAAGUGGUUUCAUCAACAGAGGAUUGAGCAUCA
B15: chr8:79641408:79641533:+|CDS|ENSG00000104435|unk|total|mutant (ssRNA)
RNA: GGGAGUUCUACAGUCCGACGAUCCCAGGCUUUUGAGCUGAUCUUGAAGCCACCAUCUCCUAUCUCAGAAGCCCCACGAACUUCCGCUUCUCCAAAGAAGAAAGACCUGUCCCUGGAGGAGAUCCAGAAGAAACUGGAGGCUGCCAACAGAGGAUUGAGCAUCA
B16: ENSG00000107863:be:win_6101|3pUTR|ENSG00000107863|bound_else_gene|NA|bound_elsewhere_windowed (ssRNA)
RNA: GGGAGUUCUACAGUCCGACGAUCGCAAGGUAUUUGUUGCAACUUACUACAUAGCAUAUACCCAAAAUCACUGAAGAAAAUCGCUGGCAUCAGUGUGCAGCAAAUUUGUUCUUUUGGUUUCAUCACUAACAAAAGUGCCUCAUCCAACAGAGGAUUGAGCAUCA
B17: chr14:102081487:102081564:-|3pUTR|ENSG00000080824|msi1_unk|FALSE|overlapping (ssRNA)
RNA: GGGAGUUCUACAGUCCGACGAUCGAAGAUAAGAUUUCUGUCUACUAAGUGAUGCUGUGAUACCUUAGGCACUAAAGCAGAGCUAGUAAUGCUUUUUGAGUUUCAUGUUGGUUUAUUUUCACAGAUUGGGGUAACGUGCACUGUCAACAGAGGAUUGAGCAUCA
B18: chr14:54957033:54957204:-|CDS|ENSG00000198554|control|control|control (ssRNA)
RNA: GGGAGUUCUACAGUCCGACGAUCGCACGUUCAACUAAUAUUUUAGACAAUAUGGGCAAAUCAUCCAAGAAAUCCACUGCACUUAGUCGAACUACAAAUAAUGAAAAGUCUCCCAUUAUAAAGCCUCUGAUUCCAAAGCCGAAGCAACAGAGGAUUGAGCAUCA
B19: chrX:55006554:55006655:+|CDS|ENSG00000169188|unk|FALSE|unique (ssRNA)
RNA: GGGAGUUCUACAGUCCGACGAUCAGGGCGCAAGUGGAUGGACAGCUUGCUCAGUAACUUGGGGUGCCAGUCUGCCUCUCAUGUAGGGCCCUUCAUCGAUAGCUACCGCUGCUUCCAACCAAAGCAGGAGGGGGCCUUCACCUGCAACAGAGGAUUGAGCAUCA
B20: chrX:112630647:112631419:-|three_prime_utr|ENSG00000182508|control|control|control (ssRNA)
RNA: GGGAGUUCUACAGUCCGACGAUCAGAAGAUUGGAGAGGGUGGGAAAGGGGAGGAGGGAGCCCUGAAAAGAGGUACUAAGGAUUAGGCCAUUUGUCAUCUGACUGUCAUUAGCAUAGCCUAGUGUUUGCAUGCUUUUUAAACUACAACAGAGGAUUGAGCAUCA
B21: chr1:173887777:173887878:+|3pUTR|ENSG00000185278|unk|FALSE|unique (ssRNA)
RNA: GGGAGUUCUACAGUCCGACGAUCAAAGAGAUUUGGCAGAGGGACAGGUUGUACCUGCACUGGUGAACCAUCUGUGAGAAUGUUAGUCAUGUGCUCCUUUCCUGAGAUUGCUUUGUGGUAUGUGAAAAGGUGGGUAGAAAAGAACAACAGAGGAUUGAGCAUCA
B22: chr1:93180074:93180188:-|CDS|ENSG00000117500|unk|FALSE|bound_elsewhere (ssRNA)
RNA: GGGAGUUCUACAGUCCGACGAUCCUGGCCGCUCUGCCUCCGGUGCUGCUGCCUGGGGCGGCCGGCUUCACACCUUCCCUCGAUAGCGACUUCACCUUUACCCUUCCCGCCGGCCAGAAGGAGUGCUUCUACCAGCCCAUGCCCCAACAGAGGAUUGAGCAUCA

The test has as its target T1, UNK ZnF1-6 (called full-length). Briefly: nsRBNS (natural sequence RNA bind-n-seq); RBNS binding buffer (assumed for nsRBNS): 25 mM Tris pH 7.5, 150 mM KCl, 3 mM MgCl2, 0.01% Triton X-100, 500 ug/ml BSA, 20 U/ml SUPERase-In, 4 C; UNK is unkempt and MSI1 is Musashi-1; names of the RNAs are library labels; protein concentration not given here; high values mean tight binding.
Take B1: the binding signal amounted to 0.311 enrichment R.
For the molecule B2, the binding signal stood at 0.528 enrichment R.
As to B3, the binding signal was found to be 0.473 enrichment R.
In the case of B4 it was 0.655 enrichment R; in that of B5, 0.806 enrichment R.
For B6, the binding signal worked out at 0.559 enrichment R.
In the case of B7, the binding signal stood at 0.472 enrichment R.
In the case of B8 it was 0.818 enrichment R.
The same measure for B9: 1.09 enrichment R; for B10: 1.37 enrichment R; for B11: 0.714 enrichment R.
In the case of B12 it was 0.747 enrichment R; in that of B13, 0.244 enrichment R; in that of B14, 0.435 enrichment R.
Take B15: the binding signal came to 0.67 enrichment R.
The same measure for B16: 0.567 enrichment R; for B17: 0.375 enrichment R; for B18: 1.02 enrichment R.
Molecule B19 came in with a binding signal of 0.87 enrichment R.
Take B20: the binding signal was determined as 1.14 enrichment R.
B21 came in with a binding signal of 0.823 enrichment R.
With B22, the binding signal was determined as 1.1 enrichment R.
